Records with an inconclusive call do not appear. Activity calls are given as the source filed them. Calls come from the whole dose curve; as a rule, active = well fitted curve in the direction sought with a large enough effect; inconclusive = small, poorly fitted or top-dose-only effect, or another doubt; inactive = no such curve, though single readings can be large; an effect the other way counts as inactive or inconclusive.
Columns and labels:
HaCat [1] = experiment: Cytotoxic Profiling of Annotated Libraries Using Quantitative High-Throughput Screening (AID 1296008); details: Five cell lines viability, CellTiter-Glo ATP luminescence, 48-72 h; max response: stronger effect = lower value; note: nearly all actives have a fitted effect of over 60% in size
How it was run: (§1)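 Cells exposed to compounds for 48 or 72 hr at 37 degrees Celsius. Viability read as ATP-coupled luminescence with CellTiter-Glo after 10 min at room temperature.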

NIH3T3 [2] = experiment: as above; details: Five cell lines viability, CellTiter-Glo ATP luminescence, 48-72 h; max response: stronger effect = lower value
How it was run: as §1

HACAT [3] = experiment: qHTS assay to identify novel small-molecules to repurpose for Merkel cell carcinoma treatment (AID 1296009); details: MCC and control cell lines, CellTiter-Glo viability, 72 h; at 44.8 µM (top of the series) unless noted; note: nearly all actives have a fitted effect of over 60% in size
How it was run: (§2)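 CellTiter-Glo luminescence after 72 hr compound exposure at 37 degree celsius gave cell viability. Libraries NPC and MIPE were run as 8- and 11-point dose responses; RLUs normalized to DMSO (negative) and no-cell (cytotoxicity) controls.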

MCC-13 = experiment: as above; details: MCC and control cell lines, CellTiter-Glo viability, 72 h; series mostly up to 46 µM
How it was run: as §2

MCC-26 = experiment: as above; details: MCC and control cell lines, CellTiter-Glo viability, 72 h; series mostly up to 46 µM
How it was run: as §2

MKL-1 = experiment: as above; details: MCC and control cell lines, CellTiter-Glo viability, 72 h; series mostly up to 46 µM
How it was run: as §2

MKL-2 = experiment: as above; details: MCC and control cell lines, CellTiter-Glo viability, 72 h; series mostly up to 46 µM
How it was run: as §2

UISO = experiment: as above; details: MCC and control cell lines, CellTiter-Glo viability, 72 h; series mostly up to 46 µM
How it was run: as §2

WaGa = experiment: as above; details: MCC and control cell lines, CellTiter-Glo viability, 72 h; series mostly up to 46 µM
How it was run: as §2

C33A = experiment: Primary qHTS to identify gynecologic anti-cancer compounds using libraries of approved drugs and bioactive compounds (AID 1345084); details: Gynecologic cancer cell panel viability, ATPlite luminescence, 48 h; series mostly up to 57.5 µM; note: nearly all actives have a fitted effect of over 55% in size
How it was run: (§3)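 ATP-based viability (ATPlite), 1,000 cells/well, 16 h pre-incubation, 48 h compound at 37 C, 5% CO2, 15 min RT before read.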

CAOV3 = experiment: as above; details: Gynecologic cancer cell panel viability, ATPlite luminescence, 48 h; series mostly up to 57.5 µM
How it was run: as §3

CASKI = experiment: as above; details: Gynecologic cancer cell panel viability, ATPlite luminescence, 48 h; series mostly up to 57.5 µM
How it was run: as §3

Es-2 = experiment: as above; details: Gynecologic cancer cell panel viability, ATPlite luminescence, 48 h; series mostly up to 57.5 µM
How it was run: as §3

HeLa = experiment: as above; details: Gynecologic cancer cell panel viability, ATPlite luminescence, 48 h; series mostly up to 57.5 µM
How it was run: as §3

Hek293T = experiment: as above; details: Gynecologic cancer cell panel viability, ATPlite luminescence, 48 h, control line for the selectivity index; series mostly up to 57.5 µM
How it was run: as §3

JEG-3 = experiment: as above; details: Gynecologic cancer cell panel viability, ATPlite luminescence, 48 h; series mostly up to 57.5 µM
How it was run: as §3

OV90 = experiment: as above; details: Gynecologic cancer cell panel viability, ATPlite luminescence, 48 h; series mostly up to 57.5 µM
How it was run: as §3

NIH3T3 [4] = experiment: qHTS assay to identify novel small-molecules to repurpose for Merkel cell carcinoma treatment (AID 1296009); details: MCC and control cell lines, CellTiter-Glo viability, 72 h; at 44.8 µM (top of the series) unless noted; note: nearly all actives have a fitted effect of over 60% in size
How it was run: as §2
% is set by controls: 0 for no effect and ±100 for the full control effect.

CCCC(CCC)(C(=O)OCC)C(=O)OCC
inactive: outcome (HaCat [1]) | max response (NIH3T3 [2]) 4.44% | outcome (HACAT [3]) | Potency (MCC-13) | Potency (MCC-26) | Potency (MKL-1) | Potency (MKL-2) | Potency (UISO) | Potency (WaGa) | Potency (C33A) | Potency (CAOV3) | Potency (CASKI) | Potency (Es-2) | Potency (HeLa) | Potency (Hek293T) | Potency (JEG-3) | Potency (OV90)

Cc1nc(C2CCCCC2)c(-c2ccc(S(N)(=O)=O)c(F)c2)o1
inactive: outcome (HaCat [1]) | max response (NIH3T3 [2]) -12.8% | outcome (HACAT [3]) | Potency (MCC-13) | Potency (MCC-26) | Potency (MKL-1) | Potency (MKL-2) | Potency (UISO) | Potency (WaGa) | Potency (C33A) | Potency (CAOV3) | Potency (CASKI) | Potency (Es-2) | Potency (HeLa) | Potency (Hek293T) | Potency (JEG-3) | Potency (OV90)

CCCCC(O)/C=C(C)/C=C/C=C/C(=O)N1CCCC1=O (stereo unspecified)
inactive: outcome (HaCat [1]) | outcome (NIH3T3 [2]) | outcome (HACAT [3]) | Potency (MCC-13) | Potency (MCC-26) | Potency (MKL-1) | Potency (MKL-2) | outcome (NIH3T3 [4]) | Potency (UISO) | Potency (WaGa) | Potency (C33A) | Potency (CAOV3) | Potency (CASKI) | Potency (Es-2) | Potency (HeLa) | Potency (Hek293T) | Potency (JEG-3) | Potency (OV90)

CCCCCCCC(=O)[O-].CCCCCCCC(=O)[O-].[Zn+2]
inactive: outcome (HaCat [1]) | max response (NIH3T3 [2]) 4.51% | outcome (HACAT [3]) | Potency (MCC-13) | Potency (MCC-26) | Potency (MKL-1) | Potency (MKL-2) | Potency (UISO) | Potency (WaGa) | Potency (C33A) | Potency (CAOV3) | Potency (CASKI) | Potency (Es-2) | Potency (HeLa) | Potency (Hek293T) | Potency (JEG-3) | Potency (OV90)

O=C1c2ccccc2CCc2ccccc21
inactive: outcome (HaCat [1]) | max response (NIH3T3 [2]) 0.759% | outcome (HACAT [3]) | Potency (MCC-13) | Potency (MCC-26) | Potency (MKL-1) | Potency (MKL-2) | Potency (UISO) | Potency (WaGa) | Potency (C33A) | Potency (CAOV3) | Potency (CASKI) | Potency (Es-2) | Potency (HeLa) | Potency (Hek293T) | Potency (JEG-3) | Potency (OV90)

CCCCCCn1c(=O)c2c(ncn2C)n(C)c1=O
inactive: outcome (HaCat [1]) | max response (NIH3T3 [2]) 1.26% | outcome (HACAT [3]) | Potency (MCC-13) | Potency (MCC-26) | Potency (MKL-1) | Potency (MKL-2) | Potency (UISO) | Potency (WaGa) | Potency (C33A) | Potency (CAOV3) | Potency (CASKI) | Potency (Es-2) | Potency (HeLa) | Potency (Hek293T) | Potency (JEG-3) | Potency (OV90)

O=C(O)c1cn(C2CC2)c2cc(Cl)c(F)cc2c1=O
inactive: outcome (HaCat [1]) | outcome (NIH3T3 [2]) | outcome (HACAT [3]) | Potency (MCC-13) | Potency (MCC-26) | Potency (MKL-1) | Potency (MKL-2) | outcome (NIH3T3 [4]) | Potency (UISO) | Potency (WaGa) | Potency (C33A) | Potency (CAOV3) | Potency (CASKI) | Potency (Es-2) | Potency (HeLa) | Potency (Hek293T) | Potency (JEG-3) | Potency (OV90)

Source: PubChem BioAssay (NCATS)
